Measured values taken from PubChem BioAssay (Tox21).
A number with no mark means an inactive call. Inconclusive results are not listed. Calls of active or inactive are those of the source. The call rests on the fitted dose curve; in most records, active means well fitted curve in the direction sought with a large enough effect in the repeat runs; inconclusive means weak or mixed curves; inactive means no such curve, though single readings can be large; an effect the other way counts as inactive or inconclusive.

Assay: A CellTox Green Cytotoxicity Assay to monitor cytotoxicity in HEK293 cells - 0 hour (AID 1224869); further: nearly all actives have a fitted effect of over 50% in size
Conditions: CellTox Green fluorescence; series mostly up to 76.8 µM; cytotoxicity: at the top concentration
In short: (§1)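 Nonlytic real-time cytotoxicity: HEK293 + CellTox Green reagent plated, 5 h preincubation, pintool compound addition (23 nL in DMSO), 37 C for 40 h, fluorescence measured at successive time points.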
On the % scale 0 is the no-effect control and ±100 the full control effect.

| SMILES | cytotoxicity | Potency |
| --- | --- | --- |
| NC(=O)CI | -3% | – |
| CCOC(=O)[C@]1(c2ccccc2)Oc2ccccc2[C@@H]1N | 1.3% | – |
| CCC(Cl)CCl (centres undefined) | -6.45% | – |
| Cc1ccccc1C(=O)Nc1cccc(OC(C)C)c1 | 2.27% | – |
| O=C(O)C(F)(F)C(F)(F)C(F)(F)C(F)(F)C(F)(F)C(F)(F)C(F)(F)C(F)(F)C(F)(F)F | 0.164% | – |
| CCBr | 1.44% | – |
| CCOP(=O)(OCC)SCCSCC | – | inactive |
| CC(=O)CCC(C)=O | 0.525% | – |
| Nc1nc(=S)[nH][nH]1 | 4.27% | – |
| c1ccc(CN2CCNCC2)cc1 | -3.45% [at 200 µM] | – |
| CC(C)(Cl)[N+](=O)[O-] | 1.48% | – |
| CN1C[C@H](CNC(=O)OCc2ccccc2)C[C@@H]2c3cccc4c3c(cn4C)C[C@H]21 | -12.4% [at 35.3 µM] | – |
| CC(=O)c1cc2c(cc1C)C(C)(C)C(C)CC2(C)C (centres undefined) | -7.08% | – |
| CCOP(=O)(OCC)Oc1ccc([N+](=O)[O-])cc1 | – | inactive |
| COC(=O)C(Cl)C(=O)OC | 1.09% [at 35.3 µM] | – |
| O=C(NC(=O)c1c(F)cccc1F)Nc1ccc(OC(F)(F)C(F)OC(F)(F)F)c(Cl)c1 (centres undefined) | 0.386% [at 35.3 µM] | – |
| CCCCC(CC)COP(=O)(Oc1ccccc1)Oc1ccccc1 (centres undefined) | 8.04% | – |
| CC(C)N(CCC(C(N)=O)(c1ccccc1)c1ccccn1)C(C)C (centres undefined) | -3.28% [at 35.3 µM] | – |

| SMILES | cytotoxicity | Potency |
| --- | --- | --- |
| CCOP(O)OCC | 0.817% | – |
| O=C(O)CC(Cl)C(=O)O (centres undefined) | -2.72% | – |
| Nc1ccc([N+](=O)[O-])cc1[N+](=O)[O-] | -5.02% | – |
| NCC(CC(=O)O)c1ccc(Cl)cc1 (centres undefined) | -11.1% [at 0.29 µM] | – |
| BrCC(Br)C1CCC(Br)C(Br)C1 (centres undefined) | 2.1% | – |
| CCC(C)(NC(=O)c1cc(Cl)c(C)c(Cl)c1)C(=O)CCl (centres undefined) | 0.494% | – |
| N#C/C(N)=C(/N)C#N | 0.584% | – |
| BrCCCCBr | 4.13% | – |
| Cn1sc(Cl)cc1=O | -3.49% | – |
| C=CC(=O)NCNC(=O)C=C | -1.69% | – |
| S=C=NCc1ccccc1 | 4.75% | – |
| C=CCN1CC[C@]23c4c5ccc(O)c4O[C@H]2C(=O)CC[C@@]3(O)[C@H]1C5 | -0.662% [at 35.3 µM] | – |
| COC(C)(C)CCC[C@H](C)C/C=C/C(C)=C/C(=O)OC(C)C | -0.811% | – |
| CC(C)(OO)c1ccccc1 | 5.67% | – |
| ClP(Cl)(Cl)(Cl)Cl | 5.54% | – |
| CC(=O)C(C)(C)C | -5.91% | – |
| O=C(NCc1cccnc1)Nc1ccc([N+](=O)[O-])cc1 | -3.03% | – |
| Cc1ccc(N)cc1C | 4.99% | – |

Assay: qHTS RealTime-Glo MT Cell Viability Assay in HepG2 cells - 40 hour (AID 1224870); further: nearly all actives have a fitted effect of over 50% in size; further: potency means the concentration at half of the fitted maximal effect
Conditions: RealTime-Glo luminescence; series mostly up to 76.8 µM; activity change, negative = cytotoxic: at the top concentration
In short: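 HepG2 cells mixed with RealTime-Glo MT reagents (NanoLuc plus cell-permeant prosubstrate) were seeded at 600 cells/well, incubated 5 h at 37 C/5% CO2, then pinned with compounds in DMSO; nonlytic luminescence tracked viability during 40 h treatment.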

| SMILES | activity change, negative = cytotoxic | Potency |
| --- | --- | --- |
| CCOC(=O)[C@]1(c2ccccc2)Oc2ccccc2[C@@H]1N | -1.18% | – |
| Cc1ccccc1C(=O)Nc1cccc(OC(C)C)c1 | -5.94% | – |
| O=C(O)C(F)(F)C(F)(F)C(F)(F)C(F)(F)C(F)(F)C(F)(F)C(F)(F)C(F)(F)C(F)(F)F | 2.22% | – |
| CCOP(=O)(OCC)SCCSCC | – | inactive |
| CC(C)(Cl)[N+](=O)[O-] | -3.86% | – |
| CC(=O)c1cc2c(cc1C)C(C)(C)C(C)CC2(C)C (centres undefined) | -0.578% | – |
| CCOP(=O)(OCC)Oc1ccc([N+](=O)[O-])cc1 | – | inactive |
| COC(=O)C(Cl)C(=O)OC | 1.44% [at 35.3 µM] | – |
| O=C(NC(=O)c1c(F)cccc1F)Nc1ccc(OC(F)(F)C(F)OC(F)(F)F)c(Cl)c1 (centres undefined) | -10% [at 35.3 µM] | – |
| CCCCC(CC)COP(=O)(Oc1ccccc1)Oc1ccccc1 (centres undefined) | 0.0085% | – |
| CC(C)N(CCC(C(N)=O)(c1ccccc1)c1ccccn1)C(C)C (centres undefined) | -0.911% [at 35.3 µM] | – |
| CCOP(O)OCC | 1.64% | – |
| O=C(O)CC(Cl)C(=O)O (centres undefined) | -2.11% | – |
| NCC(CC(=O)O)c1ccc(Cl)cc1 (centres undefined) | -1.34% [at 0.29 µM] | – |
| BrCC(Br)C1CCC(Br)C(Br)C1 (centres undefined) | -0.204% | – |
| CCC(C)(NC(=O)c1cc(Cl)c(C)c(Cl)c1)C(=O)CCl (centres undefined) | – | 49.3 µM (active) |
| N#C/C(N)=C(/N)C#N | -1.19% | – |
| BrCCCCBr | 2.25% | – |
| Cn1sc(Cl)cc1=O | 0.294% | – |
| S=C=NCc1ccccc1 | -24.5% | – |
| C=CCN1CC[C@]23c4c5ccc(O)c4O[C@H]2C(=O)CC[C@@]3(O)[C@H]1C5 | 0.0434% [at 35.3 µM] | – |
| CC(C)(OO)c1ccccc1 | 0.218% | – |
| CC(=O)C(C)(C)C | -4.24% | – |
| O=C(NCc1cccnc1)Nc1ccc([N+](=O)[O-])cc1 | 0.656% | – |
| Cc1ccc(N)cc1C | 0.833% | – |

Assay: A CellTox Green Cytotoxicity Assay to monitor cytotoxicity in HEK293 cells - 40 hour (AID 1224871); further: nearly all actives have a fitted effect of over 45% in size; further: potency means the concentration at half of the fitted maximal effect
Conditions: CellTox Green fluorescence; series mostly up to 76.8 µM; cytotoxicity increase: at the top concentration
In short: as §1

| SMILES | cytotoxicity increase | Potency |
| --- | --- | --- |
| CCOC(=O)[C@]1(c2ccccc2)Oc2ccccc2[C@@H]1N | 0.911% | – |
| CCC(Cl)CCl (centres undefined) | -2.54% | – |
| Cc1ccccc1C(=O)Nc1cccc(OC(C)C)c1 | 14.4% | – |
| O=C(O)C(F)(F)C(F)(F)C(F)(F)C(F)(F)C(F)(F)C(F)(F)C(F)(F)C(F)(F)C(F)(F)F | -7.97% | – |
| CCBr | 2.27% | – |
| CCOP(=O)(OCC)SCCSCC | – | inactive |
| CC(=O)CCC(C)=O | 1.05% | – |
| Nc1nc(=S)[nH][nH]1 | 0.106% | – |
| c1ccc(CN2CCNCC2)cc1 | -5.59% [at 200 µM] | – |
| CC(C)(Cl)[N+](=O)[O-] | 3.56% | – |
| CN1C[C@H](CNC(=O)OCc2ccccc2)C[C@@H]2c3cccc4c3c(cn4C)C[C@H]21 | 20.5% [at 35.3 µM] | – |
| CC(=O)c1cc2c(cc1C)C(C)(C)C(C)CC2(C)C (centres undefined) | – | 19.5 µM (active) |
| CCOP(=O)(OCC)Oc1ccc([N+](=O)[O-])cc1 | – | inactive |
| COC(=O)C(Cl)C(=O)OC | 0.529% [at 35.3 µM] | – |
| O=C(NC(=O)c1c(F)cccc1F)Nc1ccc(OC(F)(F)C(F)OC(F)(F)F)c(Cl)c1 (centres undefined) | -10.2% [at 35.3 µM] | – |
| CCCCC(CC)COP(=O)(Oc1ccccc1)Oc1ccccc1 (centres undefined) | 5.18% | – |
| CC(C)N(CCC(C(N)=O)(c1ccccc1)c1ccccn1)C(C)C (centres undefined) | -4.91% [at 35.3 µM] | – |

| SMILES | cytotoxicity increase | Potency |
| --- | --- | --- |
| CCOP(O)OCC | -2% | – |
| O=C(O)CC(Cl)C(=O)O (centres undefined) | -1.55% | – |
| Nc1ccc([N+](=O)[O-])cc1[N+](=O)[O-] | -0.673% | – |
| NCC(CC(=O)O)c1ccc(Cl)cc1 (centres undefined) | -18.6% [at 0.29 µM] | – |
| BrCC(Br)C1CCC(Br)C(Br)C1 (centres undefined) | 6.83% | – |
| CCC(C)(NC(=O)c1cc(Cl)c(C)c(Cl)c1)C(=O)CCl (centres undefined) | – | 43.9 µM (active) |
| N#C/C(N)=C(/N)C#N | -9.35% | – |
| BrCCCCBr | -4.44% | – |
| Cn1sc(Cl)cc1=O | 9.56% | – |
| C=CC(=O)NCNC(=O)C=C | -1.86% | – |
| S=C=NCc1ccccc1 | – | 55.5 µM (active) |
| C=CCN1CC[C@]23c4c5ccc(O)c4O[C@H]2C(=O)CC[C@@]3(O)[C@H]1C5 | -25.4% [at 35.3 µM] | – |
| CC(C)(OO)c1ccccc1 | 14.4% | – |
| CC(=O)C(C)(C)C | 0.302% | – |
| O=C(NCc1cccnc1)Nc1ccc([N+](=O)[O-])cc1 | 25% | – |
| Cc1ccc(N)cc1C | 0.359% | – |
